This note sets out measurements from PubChem BioAssay (NCI).

Assay [1] is described as follows: NCI Yeast Anticancer Drug Screen. Data for the rad50 strain (AID 155).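 Also: 0% = growth of vehicle-only cultures of the same strain.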 To be noted: S. cerevisiae rad50 strain growth inhibition; at 50.0 µM; stronger effect = higher value. The essentials:
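Readout: growth inhibition relative to vehicle-treated cultures. Compound exposure was carried out in a genetically defined yeast strain deficient in DNA damage repair.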

Assay [2] in a line: NCI Yeast Anticancer Drug Screen. Data for the mec2-1 strain (AID 157). To be noted: S. cerevisiae mec2-1 strain, at 50.0 µM, stronger effect = higher value. The essentials:
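Each compound was tested on mec2-1 yeast, a strain altered in DNA damage repair or cell cycle control. Growth inhibition is reported relative to vehicle.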

A short description of assay [3]: NCI Yeast Anticancer Drug Screen. Data for the sgs1 mgt1 strain (AID 161).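 Also: 0% = growth of cultures given vehicle only.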 Conditions: S. cerevisiae sgs1 mgt1 strain, at 50.0 µM, stronger effect = higher value. Put shortly:
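Test agents were incubated with a DNA-repair-mutant yeast strain. Growth was then read and compared against vehicle-treated controls.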

Assay [4] can be described thus: NCI Yeast Anticancer Drug Screen. Data for the cln2 rad14 strain (AID 165).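 Also: 0% = growth equal to vehicle treated cultures.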 Conditions: S. cerevisiae cln2 rad14 strain, at 50.0 µM, stronger effect = higher value. Put shortly: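 Test compounds were added to cln2 rad14 yeast cultures; inhibition of growth was then determined by comparison with vehicle treatment.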
Assay [5] in a line: NCI Yeast Anticancer Drug Screen. Data for the bub3 strain (AID 167). To be noted: S. cerevisiae bub3 mutant strain, at 50.0 µM, stronger effect = higher value. Put shortly: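 Readout: yeast growth inhibition, expressed relative to vehicle-only wells. The test organism is a mutant strain from a panel with lesions in DNA repair or checkpoint genes.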
Assay [6] in a line: NCI Yeast Anticancer Drug Screen. Data for the mlh1 rad18 strain (AID 175). Conditions: S. cerevisiae mlh1 rad18 strain growth inhibition; at 50.0 µM; stronger effect = higher value. The essentials: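 Inhibition values reflect reduced growth of mutant yeast versus vehicle-treated controls following compound exposure; the mutations affect DNA damage repair.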

This is part of a sample that, as a whole, favours compounds with a hit. Of some 79,000 tested, about 15% had one in any assay. Values without a mark were called inactive. Calls of active or inactive are those of the source. Rule as the data show it: active = growth inhibition above about 70%; inactive = the rest.

For `COC(=O)[C@H](Cc1c[nH]c2ccccc12)NP(=O)(O)OCC1C=CC(n2cc(C)c(=O)[nH]c2=O)O1` (stereo not given in full), the growth inhibition is -8.5% in assay [1]; -7.75% in assay [2]; -9.6% in assay [3]; 6.8% in assay [4]; -13.1% in assay [5]; -49.7% in assay [6].
On to `Brc1ccc(-c2oc3c4ccccc4c4ccccc4c3c2-c2ccc(Br)cc2)cc1`, for which the growth inhibition in assay [1] is 32.5%; in assay [2], 5.35%; in assay [3], 17.8%; in assay [4] it was -0.95%; in assay [5], 2.9%; in assay [6], 15.2%.
Consider `OC(c1ccccc1)(C(F)(F)F)C(F)(F)F`, for which the growth inhibition in assay [1] was 3%; in assay [2], 5.85%; in assay [3], 6.1%; in assay [4], 14.3%; in assay [5], 9.9%; in assay [6], 8.75%.
With `O=C1CCCc2c(O)ccc(O)c21`, the growth inhibition in assay [1] was 5.2%; in assay [2], 2.8%; in assay [3], -2.6%; in assay [4], 11.4%; in assay [5], 8.15%; in assay [6] it was 28.4%.
On to `CC1=C/C(=C(/c2cccc(S(=O)(=O)O)c2)c2cc(C)c(O)c(C(=O)O)c2)C=C(C(=O)O)C1=O`, for which the growth inhibition was 4.4% in assay [1]; -21.8% in assay [2]; -3.7% in assay [3]; 25.2% in assay [4]; -3.7% in assay [5]; 9.05% in assay [6].
With `CC1CCCN(N=Nc2ccc(Br)cc2-c2nc(N)c3cc(Br)ccc3n2)C1` (stereo not given), the growth inhibition in assay [1] is 99.2% (active); in assay [2], 99.2% (active); in assay [3], 99.5% (active); in assay [4], 98.2% (active); in assay [5] it was 99% (active); in assay [6] it was 99% (active).
`O=P(O)(CP(=O)(c1ccccc1)c1ccccc1)c1ccccc1`: the growth inhibition in assay [1] is 15.3%; in assay [2], 7.25%; in assay [3], 15.9%; in assay [4] it was 16.2%; in assay [5], 5.9%; in assay [6] it was 10.9%.
With `c1ccc(C(NC2=NCCO2)C2CC2)cc1` (stereo not given), the growth inhibition is -12.8% in assay [1]; -18.4% in assay [2]; -9.1% in assay [3]; 23.3% in assay [4]; -9.55% in assay [5]; -54.9% in assay [6].
Turning to `COc1cccc(/C=C2\CCC(C)(CN(C)C)C2=O)c1` (stereo not given), the growth inhibition in assay [1] was 32.9%; in assay [2], 9.1%; in assay [3] it was 38.9%; in assay [4], 29.2%; in assay [5] it was 13.2%; in assay [6], 29.9%.
Take `CCOCCNCc1ccc(Cl)cc1Cl`: the growth inhibition is 4% in assay [1]; -1.45% in assay [2]; -5% in assay [3]; 2.85% in assay [4]; 7.8% in assay [5]; -9.7% in assay [6].
With `COC(=O)NC(Nc1ccc(Cl)cc1Cl)(C(F)(F)F)C(F)(F)F`, the growth inhibition in assay [1] was 44.6%; in assay [2], 6.7%; in assay [3] it was 12.2%; in assay [4] it was 20.6%; in assay [5], 30.1%; in assay [6] it was 16.6%.
For `CCc1[nH]c(=O)c2oc3cc4ccccc4cc3c2c1C(=O)O`, the growth inhibition in assay [1] was -43.9%; in assay [2], -35.5%; in assay [3] it was -55.6%; in assay [4] it was -29.4%; in assay [5] it was -17.8%; in assay [6], -70.3%.
Turning to `NC(=O)C(NN=C1c2ccccc2-c2ccccc21)(c1ccccc1)c1ccccc1`, the growth inhibition in assay [1] was 41%; in assay [2] it was -0.2%; in assay [3], 28%; in assay [4], 42.8%; in assay [5] it was 0.05%; in assay [6], 18.7%.
As for `COC(=O)c1cn2ccc3ccccc3c2c1C(=O)OC`, the growth inhibition is -3.95% in assay [1]; 2.15% in assay [2]; 9% in assay [3]; -0.25% in assay [4]; -15.7% in assay [5]; 15.5% in assay [6].
On to `Brc1ccc(-c2[nH]c3ccccc3c2N=Nc2ccccc2)cc1`, for which the growth inhibition was 0.85% in assay [1]; -9.6% in assay [2]; 6.45% in assay [3]; -7% in assay [4]; -11.1% in assay [5]; -56.7% in assay [6].
`CC[Si](CC)(CC)[Si](c1ccccc1)(c1ccccc1)c1ccccc1`: the growth inhibition was 42.1% in assay [1]; 32% in assay [2]; 17.1% in assay [3]; 8.8% in assay [4]; -17.4% in assay [5]; 48.8% in assay [6].
For `C=CC(C)(C)NC(C(=O)N1CCC[C@H]1c1nc(-c2nc(C(=O)OCC=C(C)C)c(C)o2)c(C)o1)C(C)C` (stereo not given in full), the growth inhibition in assay [1] was -4.25%; in assay [2], -10.7%; in assay [3], 15.6%; in assay [4], -11.3%; in assay [5], 3.05%; in assay [6], -2.85%.
Regarding `FC(F)(F)C1(F)C(F)(F)C(F)(F)C(F)(F)C(F)(F)C1(F)F`, the growth inhibition in assay [1] is 16.3%; in assay [2] it was -39.1%; in assay [3], -4.95%; in assay [4], -96.2%; in assay [5], -24.1%; in assay [6], 27.9%.
Take `CN(C)c1ccc(/C=c2\sc3nnc(Cc4ccccc4)n3c2=O)cc1`: the growth inhibition was -7.8% in assay [1]; -13.6% in assay [2]; -0.25% in assay [3]; 11.1% in assay [4]; 11.1% in assay [5]; 1.35% in assay [6].
`O=C(O)CCCc1ccc(O)cc1`: the growth inhibition in assay [1] was 7.1%; in assay [2] it was 11.7%; in assay [3], 8.4%; in assay [4], 10.7%; in assay [5], -1.15%; in assay [6], 20.3%.
